Test results published in PubChem BioAssay AID488969 (Vanderbilt High Throughput Screening Facility, 2010).
Whole data set: some 110,000 compounds, median “z-score” near -0.1, cut for the highest 2% near 2. The entries come from a sample that favours the highest values as a whole. Activity calls are given as the source filed them.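 Rule for the calls: active = z-score in the third read window above 3 or below -3; inactive = the rest.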

What follows are compounds tested against Metabotropic glutamate receptor 8 (Rattus norvegicus) (UniProt P70579) (assay: mGluR8 Gi/Go-coupled signaling modulation – cell-based, rat, thallium flux, HTS, primary screen (AID 488969)). Conditions: HEK293 rat mGluR8, GIRK (G protein-gated inwardly rectifying potassium channel) thallium flux, FluoZin2; at 10 µM; stronger effect = higher value; submaximal glutamate (EC20) added with thallium.
Sequence of Metabotropic glutamate receptor 8 (Rattus norvegicus) (P70579 whole entry, looked up): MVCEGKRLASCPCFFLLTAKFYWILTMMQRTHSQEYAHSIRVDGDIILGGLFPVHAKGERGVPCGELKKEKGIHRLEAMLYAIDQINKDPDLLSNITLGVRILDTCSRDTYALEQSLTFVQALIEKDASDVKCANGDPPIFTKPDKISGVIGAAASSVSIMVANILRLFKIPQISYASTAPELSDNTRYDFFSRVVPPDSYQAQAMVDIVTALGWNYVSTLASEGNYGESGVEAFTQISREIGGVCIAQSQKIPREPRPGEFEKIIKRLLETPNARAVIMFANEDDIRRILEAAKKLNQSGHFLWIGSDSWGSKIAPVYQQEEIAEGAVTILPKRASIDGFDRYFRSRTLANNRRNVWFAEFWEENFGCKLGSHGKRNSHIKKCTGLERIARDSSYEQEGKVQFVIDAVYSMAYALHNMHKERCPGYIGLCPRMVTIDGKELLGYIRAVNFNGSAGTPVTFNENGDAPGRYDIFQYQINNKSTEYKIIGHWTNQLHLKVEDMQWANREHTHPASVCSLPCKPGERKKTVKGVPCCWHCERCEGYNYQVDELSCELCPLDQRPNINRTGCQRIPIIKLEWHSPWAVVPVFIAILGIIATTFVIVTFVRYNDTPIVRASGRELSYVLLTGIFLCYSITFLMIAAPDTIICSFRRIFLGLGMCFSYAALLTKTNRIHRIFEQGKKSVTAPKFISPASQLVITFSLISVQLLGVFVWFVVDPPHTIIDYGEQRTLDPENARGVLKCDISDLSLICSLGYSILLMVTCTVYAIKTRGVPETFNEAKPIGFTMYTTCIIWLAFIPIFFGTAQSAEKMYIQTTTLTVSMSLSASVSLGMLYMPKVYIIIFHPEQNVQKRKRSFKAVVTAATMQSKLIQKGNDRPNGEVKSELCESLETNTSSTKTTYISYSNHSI

SMILES | z-score
CCn1cc(C2=NC(C)CO2)c2ccccc21 (configuration not stated) | -0.418
Cc1ccc(/C=C2/NC(=O)N(Cc3ccccc3)C2=O)s1 | -0.0544
Cc1cccc(NC(=S)N=Nc2c(O)n(CN3CCOCC3)c3ccccc23)c1C | 2.19
O=C(N/N=C/c1ccc[nH]1)c1ccccc1[N+](=O)[O-] | -0.104
CCOC(=O)CNC(=O)CSc1nc(N(C)C)nc(N2CCOCC2)n1 | -0.116
CCn1c(SCC(=O)N2CCC(C(N)=O)(N3CCCCC3)CC2)nc2ccccc2c1=O | -1.2
CCC(CC)C1C(C#N)=C(N)Oc2n[nH]c(-c3ccccc3)c21 (configuration not stated) | -0.557
COc1ccc(Nc2ccc(S(=O)(=O)N3CCCCCC3)cc2[N+](=O)[O-])cc1 | 0.571
CC(C)NC(=S)N/N=C1\CCCCc2ccccc21 | -0.471
O=C(Cn1nnc(-c2ccccc2-n2cnnn2)n1)N1CCCCC1 | 0.026
O=C(NCCCN1CCOCC1)c1ccc2c(=O)n(CCc3ccccc3)c(=O)[nH]c2c1 | 1.15
c1cc2c3c(cccc3c1)C(N1CCN(C3=Nc4cccc5cccc3c45)CC1)=N2 | -0.0313
CCCn1c(-c2ccc(F)cc2)cnc1SCC(=O)O | -0.678
Cc1ccc(/C=N/n2c(COc3ccccc3)n[nH]c2=S)s1 | 3.29 (active)
Cc1ccc(C(=O)N/C(=C/c2cccc([N+](=O)[O-])c2)C(=O)NC(C)C)cc1 | -0.0623
COc1ccc2cc3cc(C(=O)NC(C)C)oc3nc2c1 | 0.629
COc1ccc(CCNC(=O)c2ccc(CN3CCC(Cc4ccccc4)CC3)cc2)cc1 | -0.304
COc1cccc(N2CCN(Cc3nc(N)nc(Nc4ccccc4OC)n3)CC2)c1 | -0.203
CCCN1CCC(NC(=O)Nc2ccccc2C(=O)OC)CC1 | -0.336
O=C(c1ccco1)N1CCN(S(=O)(=O)c2ccc(Cl)s2)CC1 | -0.0642
CCOC(=O)C1CCN(S(=O)(=O)c2ccc(OCC(=O)OC)cc2)CC1 | 0.845

SMILES | z-score
S=c1nc(-c2ccccc2)n(Cc2ccco2)c2c1CCCC2 | 2.16
CN(C)c1ccc(N=Nc2ccccc2C(=O)OCC(=O)NC2CCCC2)cc1 | -0.235
CCc1[nH]nc2c1C(c1ccncc1)C(C#N)=C(N)O2 (configuration not stated) | 0.499
CCC(=O)Nc1ccc(NC(=O)C23CC4CC(CC(C4)C2)C3)cn1 | -0.0944
COc1ccccc1C(c1nnnn1CCc1ccccc1)N1CCN(c2ccccc2)CC1 (configuration not stated) | -0.00308
CC(C)(C)c1nnc(N/N=C/c2ccc(Br)cc2)n(N)c1=O | 0.0626
S=C(NCCc1ccccc1)Nc1ccc(Br)cc1 | 0.268
COc1cccc(CC(NC(C)=O)C(=O)NC2CCN(c3c4c(nc5ncnn35)CCC4)CC2)c1 (configuration not stated) | 0.172
O=C(Cn1c(=O)[nH]c2ccsc2c1=O)NC1CCCCCC1 | 8.37 (active)
CCCS(=O)(=O)N1CCCC(C(=O)NCCCN(C)c2ccccc2)C1 (configuration not stated) | 0.0444
OC(CNC1CCCC1)COc1c(F)cc(Br)cc1F (configuration not stated) | 0.142
Cc1cnc(C(=O)Nc2cc(S(=O)(=O)N3CCOCC3)ccc2N2CCN(C)CC2)cn1 | 0.0173
C/C(=N\NC(=O)c1cccc(C)c1)c1cccc(NC(=O)c2ccco2)c1 | -0.159
N#CCCn1c(SCC(=O)NCC2CCCO2)nc2ccccc21 (configuration not stated) | -0.368
CN1CCC/C1=C/C=C1\SC(=S)NC1=O | 2.4
CCOC(=O)c1ccc(Oc2c(C)oc3cc(OS(C)(=O)=O)ccc3c2=O)cc1 | -0.214
CCOc1cc(C(=O)OCC(=O)c2c(N)n(C)c(=O)n(C)c2=O)cc(OCC)c1OCC | -0.112
CCCc1cc(-c2nc(-c3ccc(Cl)cc3)cs2)ccn1 | -0.136
O=C(Nc1ccncc1)c1ccc2c(c1)C(=O)N(CC1CCCO1)C2=O (configuration not stated) | -0.193
CCn1c(CSc2nc3ccccc3s2)n[nH]c1=S | 0.155
Cc1cccc(/C=C/C(=O)c2cc(Br)ccc(=O)c2O)c1 | 2.75

SMILES | z-score
CCC(=O)N1CCN(c2ccccc2NC(=O)COc2cccc(C)c2)CC1 | 13 (active)
COC(=O)c1ccccc1NC(=S)NC(=O)CC(C)C | 0.252
CC/C(=N\NC(=S)Nc1cc(C)ccc1C)c1ccc(OC(F)F)cc1 | 3.47 (active)
C/C(=N\NC(=S)NC(C)C)c1ccc(Cl)s1 | 5.46 (active)
CN1CCN(/C(=N\S(=O)(=O)c2ccc(F)cc2)c2ccccc2)CC1 | -0.0184
CC(=O)CSc1nc(N)c(C#N)c(-c2cccs2)c1C#N | -0.18
O=C(O)c1cc(NCc2ccccc2C(F)(F)F)ccc1N1CCOCC1 | -0.168
COC(=O)c1ccc(Cl)c(NC(=O)CN(c2ccc(OC)c(OC)c2)S(C)(=O)=O)c1 | 2.1
CCOC(=O)c1sc(C)c(C(=O)NCC(C)(C)CN(C)C)c1N | 0.753
CCOC(=O)c1sc2ncnc(NCc3ccco3)c2c1C | 14.7 (active)
CCCCc1ccc(NC(=S)Nc2cccnc2)cc1 | 2.66
CC(/C=N/NC(=O)c1c(Br)cnn1C)=C\c1ccccc1 | 3.16 (active)
CC(C)n1c(N2CCN(CC(=O)NCc3cccs3)CC2)nc2ccccc21 | -0.0505
Cc1ccc(Nc2n[nH]c(C)c2[N+](=O)[O-])cc1C | 2.51
Cn1c(C(=O)NCCCN2CCN(c3ccccc3F)CC2)cc2c(=O)[nH]c3ccccc3c21 | -0.0771
O=C(NC1(C(F)(F)F)N=C2SCCN2C1=O)c1ccccc1 (configuration not stated) | -0.628
O=C(COc1ccc(Cl)cc1Cl)NC(=O)N1CCCCC1 | 1.09
COC(=O)CN1C(=O)CSc2ncccc21 | 0.767
Cc1ccc(NC(=O)Cc2ccccc2Cl)cc1S(=O)(=O)N(C)C | 12.9 (active)
COc1ccc(OC)c(NC(=O)C2CCCCC2)c1 | -0.385
O=C1Nc2ccccc2C12OCC1(CO2)COC2(OC1)C(=O)Nc1ccccc12 (configuration not stated) | 3.45 (active)

SMILES | z-score
Cc1nc(/N=C(\N)NC(=O)N2c3ccccc3Sc3ccccc32)nc2ccccc12 | -0.0514
CCC(Sc1nc2ccccc2c(=O)[nH]1)C(=O)O (configuration not stated) | 0.219
CCOC(=O)c1c(NC(=O)C2CCCN(S(=O)(=O)c3ccccc3)C2)sc2c1CCCC2 (configuration not stated) | 0.269
CN(C)CCCOC(=O)c1ccccc1Cl | 0.35
COC(=O)c1ccccc1NC(=O)c1ccc(COc2ccc3c(c2)CCC3)cc1 | -0.271
OCCCc1nc2n(n1)C(c1cccs1)C=C(c1ccc(Br)cc1)N2 (configuration not stated) | 5.08 (active)
Nc1c(C(O)(C(F)(F)F)C(F)(F)F)cc(C(O)(C(F)(F)F)C(F)(F)F)c2ccccc12 | 0.066
O=C1CS/C(=N\c2ccccn2)N1C1CCCCC1 | -0.393
CCCCCCOC(=O)C(C#N)c1nc2ccccc2nc1N1CCN(C)CC1 (configuration not stated) | 2.73
Cc1ccnc2nc(C(=O)Nc3nnc(CC(C)C)s3)nn12 | -0.0103
Cc1cc(C)c2nc(NC(=O)c3ccc(OCC4CCCO4)cc3)sc2c1 (configuration not stated) | -0.201
CCCCn1c(SCC(=O)NCCOC)nc2ccc(N3CCOCC3)cc2c1=O | 1.19
Cc1ccc(C2N(c3ccc(F)cc3)C(=O)C3CCCN32)cc1 (configuration not stated) | 0.214
O=C(N/N=C\c1ccc(Sc2ccccn2)o1)c1cccc(Br)c1 | 1.77
C=CCNC(=O)c1onc(CSc2ccccc2F)c1C(=O)O | -0.015
Cc1ccc(Cn2cc(S(=O)(=O)c3ccc(Cl)cc3)c(=O)c3cc(F)ccc32)cc1 | -0.041
CC(C)C(=O)Nc1nnn(C)n1 | 9.51 (active)
Cn1nc(Oc2nc(N3CCOCC3)nc(N3CCOCC3)n2)ccc1=O | 0.165
Clc1ccccc1CSc1nnc(-c2ccccn2)n1Cc1ccco1 | 0.314
